# Results: the supplement of paper PMC8728848
# This excerpt belongs to a sample that is enriched for the strongest signals.
# B1: Surfactant Protein D (Human); Neck + Carbohydrate Recognition Domain (NCRD) (Homo sapiens) (protein)
# chain: MLLFLLSALVLLTQPLGYLEAEMKTYSHRTMPSACTLVMCSSVESGLPGRDRDGREGPRGEKGDPGLPGAAGQAGMPGQAGPVGPKGDNGSVGEPGPKGDTGPSGPPGPPGVPGPAGREGALGKQGNIGPQGKPGPKGEAGPKGEVGAPGMQGSAGARGLAGPKGERGVPGERGVPGNTGAAGSAGAMGPQGSPGARGPPGLKGDKGIPGDKGAKGESGLPDVASLRQQVEALQGQVQHLQAAFSQYKKVELFPNGQSVGEKIFKTAQFVKPFTEAQLLCTQAGGQLASPRSAAENAALQQLVVAKNEAAFLSMTDSKTEGKFTYPTGESLVYSNWAPGKPNDDGGSEDCVEIFTNGKWNDRACGEKRLVVCEF
# Columns and labels:
# Assay in all cases: glycan array binding signal (z-score within array); higher = stronger binding
# Details in all cases: glycan notation: IUPAC condensed, linker removed; mutation: E321K
# [1] = target: Fuc(a1-2)Gal(b1-4)[Fuc(a1-3)]GlcNAc
# Summary of the method: (§1)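 Columns mapping to the same glycan were averaged after glycan names were converted to IUPAC-condensed notation. The data come from 3228 arrays in the Consortium for Functional Glycomics database, limited to those with an available protein sequence. Binding is reported as a within-array Z-score averaged across arrays of one protein sequence and across linkers.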
# [2] = target: Fuc(a1-2)[GalNAc(a1-3)]Gal(b1-3)GlcNAc
# Summary of the method: as §1
# [3] = target: Fuc(a1-2)[GalNAc(b1-3)]Gal
# Summary of the method: as §1
# Gal(a1-3)Gal = target: Gal(a1-3)Gal
# Summary of the method: as §1
# Gal(a1-3)Gal(b1-4)GlcNAc = target: Gal(a1-3)Gal(b1-4)GlcNAc
# Summary of the method: as §1
# [4] = target: Gal(b1-4)GalNAc(a1-3)[Fuc(a1-2)]Gal(b1-4)GlcNAc
# Summary of the method: as §1
# Gal(b1-4)Glc = target: Gal(b1-4)Glc
# Summary of the method: as §1
# [5] = target: Gal(b1-4)GlcNAc(b1-3)Gal(b1-3)GlcNAc
# Summary of the method: as §1
# [6] = target: Gal(b1-4)GlcNAc(b1-3)GalNAc
# Summary of the method: as §1
# [7] = target: Gal(b1-4)GlcNAc(b1-6)[Gal(b1-3)]GalNAc
# Summary of the method: as §1
# Gal6S(b1-4)Glc6S = target: Gal6S(b1-4)Glc6S
# Summary of the method: as §1
# [8] = target: GlcNAc(b1-3)[GlcNAc(b1-6)]GalNAc
# Summary of the method: as §1
# GlcNAc(b1-4)GlcNAc = target: GlcNAc(b1-4)GlcNAc
# Summary of the method: as §1
# [9] = target: GlcNAc(b1-4)GlcNAc(b1-4)GlcNAc(b1-4)GlcNAc(b1-4)GlcNAc(b1-4)GlcNAc
# Summary of the method: as §1
# [10] = target: Man(a1-2)Man(a1-2)Man(a1-6)[Man(a1-3)]Man
# Summary of the method: as §1
# [11] = target: Neu5Ac(a2-3)Gal(b1-3)GalNAc6S
# Summary of the method: as §1
# [12] = target: Neu5Ac(a2-3)Gal(b1-4)GlcNAc(b1-3)Gal(b1-3)GlcNAc
# Summary of the method: as §1
# [13] = target: Neu5Ac(a2-3)Gal(b1-4)GlcNAc(b1-3)Gal(b1-4)[Fuc(a1-3)]GlcNAc
# Summary of the method: as §1
# [14] = target: Neu5Ac(a2-3)Gal6S(b1-4)GlcNAc
# Summary of the method: as §1
# [15] = target: Neu5Ac(a2-3)GalNAc(b1-4)GlcNAc
# Summary of the method: as §1
# [16] = target: Neu5Ac(a2-6)Gal(b1-4)GlcNAc(b1-2)Man(a1-3)[GlcNAc(b1-2)Man(b1-4)GlcNAc(b1-2)Man(a1-6)]Man(b1-4)GlcNAc(b1-4)GlcNAc
# Summary of the method: as §1
# [17] = target: Neu5Ac(a2-6)Gal(b1-4)GlcNAc(b1-3)Gal(b1-4)GlcNAc
# Summary of the method: as §1
# [18] = target: Neu5Ac(a2-8)Neu5Ac(a2-8)Neu5Ac
# Summary of the method: as §1
# [19] = target: Neu5Ac(a2-8)Neu5Ac(a2-8)Neu5Ac(a2-3)Gal(b1-4)Glc
# Summary of the method: as §1
# Neu5Ac(b2-6)GalNAc = target: Neu5Ac(b2-6)GalNAc
# Summary of the method: as §1
binder,measurement,setting,value
B1,glycan array binding signal (z-score),[1],-0.011
same,glycan array binding signal (z-score),[2],-0.437
same,glycan array binding signal (z-score),[3],-0.418
same,glycan array binding signal (z-score),Gal(a1-3)Gal,-0.277
same,glycan array binding signal (z-score),Gal(a1-3)Gal(b1-4)GlcNAc,0.494
same,glycan array binding signal (z-score),[4],-0.87
same,glycan array binding signal (z-score),Gal(b1-4)Glc,-0.968
same,glycan array binding signal (z-score),[5],-0.871
same,glycan array binding signal (z-score),[6],-0.758
same,glycan array binding signal (z-score),[7],-0.831
same,glycan array binding signal (z-score),Gal6S(b1-4)Glc6S,2.78
same,glycan array binding signal (z-score),[8],-0.62
same,glycan array binding signal (z-score),GlcNAc(b1-4)GlcNAc,2.94
same,glycan array binding signal (z-score),[9],-0.106
same,glycan array binding signal (z-score),[10],0
same,glycan array binding signal (z-score),[11],0.404
same,glycan array binding signal (z-score),[12],-0.578
same,glycan array binding signal (z-score),[13],0.062
same,glycan array binding signal (z-score),[14],0.549
same,glycan array binding signal (z-score),[15],3.92
same,glycan array binding signal (z-score),[16],5.34
same,glycan array binding signal (z-score),[17],-0.587
same,glycan array binding signal (z-score),[18],-0.381
same,glycan array binding signal (z-score),[19],-0.475
same,glycan array binding signal (z-score),Neu5Ac(b2-6)GalNAc,3.67
